We go through eleven compounds from ChEMBL document CHEMBL3988442, “University of Dundee, Small-Polar-MMV Screening Library” (2021).

The structures appear in SMILES notation. “And” between values parts separate entries of the source, which are not always exact repeats. Identical values can stand only once. For some assays here: Measured potencies and affinities stand elsewhere.

What all share (design): scale not given: direction of the effect not stated beside the values
The target of test [1] is Protein translocase subunit SecA (Escherichia coli (strain K12)) (UniProt P10408). Nature of the test: Assay to Identify E. coli SecA ATPase Inhibitors. It counts as functional. The note with it: 30 µM.
Test [2] addresses T1, Ubiquitin-activating enzyme e1, putative (Leishmania donovani (strain BPK282A1)) (UniProt E9BSI1).
T1 sequence (whole entry): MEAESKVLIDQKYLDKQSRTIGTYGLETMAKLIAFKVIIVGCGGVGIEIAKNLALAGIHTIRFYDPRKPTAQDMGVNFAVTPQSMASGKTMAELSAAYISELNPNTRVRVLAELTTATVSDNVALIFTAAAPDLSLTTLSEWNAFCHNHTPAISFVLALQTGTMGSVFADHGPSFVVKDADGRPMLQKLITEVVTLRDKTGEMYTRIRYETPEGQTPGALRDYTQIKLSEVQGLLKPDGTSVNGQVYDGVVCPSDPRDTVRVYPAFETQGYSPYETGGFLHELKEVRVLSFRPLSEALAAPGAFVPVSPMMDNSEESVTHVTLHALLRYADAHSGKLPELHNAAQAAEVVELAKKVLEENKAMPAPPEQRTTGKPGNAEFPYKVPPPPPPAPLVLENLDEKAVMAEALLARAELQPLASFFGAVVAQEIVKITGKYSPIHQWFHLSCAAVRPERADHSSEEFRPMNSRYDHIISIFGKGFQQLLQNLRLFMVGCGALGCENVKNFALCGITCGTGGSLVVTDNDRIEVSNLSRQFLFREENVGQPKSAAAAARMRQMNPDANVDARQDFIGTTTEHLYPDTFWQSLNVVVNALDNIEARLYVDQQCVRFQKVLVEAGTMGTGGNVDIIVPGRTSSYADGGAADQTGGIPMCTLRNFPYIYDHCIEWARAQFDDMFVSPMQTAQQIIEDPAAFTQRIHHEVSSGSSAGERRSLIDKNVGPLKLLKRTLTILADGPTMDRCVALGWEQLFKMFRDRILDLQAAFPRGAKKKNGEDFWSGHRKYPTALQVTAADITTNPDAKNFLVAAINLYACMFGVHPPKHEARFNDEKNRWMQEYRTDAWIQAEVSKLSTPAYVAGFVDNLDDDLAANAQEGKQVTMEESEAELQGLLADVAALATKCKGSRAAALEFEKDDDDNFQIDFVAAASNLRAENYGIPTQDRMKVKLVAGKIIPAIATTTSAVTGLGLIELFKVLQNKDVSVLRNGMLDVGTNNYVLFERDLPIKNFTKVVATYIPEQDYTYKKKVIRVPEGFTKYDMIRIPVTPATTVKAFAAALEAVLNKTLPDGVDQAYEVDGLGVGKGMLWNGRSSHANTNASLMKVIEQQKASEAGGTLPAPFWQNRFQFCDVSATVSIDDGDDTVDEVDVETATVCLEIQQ
As to the kind of experiment: Leishmania donovani Ubiquitin Activating Enzyme (LdE1). The format is functional. To be noted: 30 µM.

In test [3] the target is Sialic acid-binding Ig-like lectin 9 (Homo sapiens) (UniProt Q9Y336). Nature of the test: Hs-Siglec9 ALPHAscreen SOP 20170721. The note with it: 10 µM. In general terms: Alpha assays give light when donor and acceptor beads are brought close together.
The next test deals with Trypanosoma cruzi. As to the kind of experiment: Trypanosoma cruzi phosphomannomutase and mannose-1-phosphate guanylyltransferase assay. The format is functional. The note with it: 10 µM.
The target of test [4] is T2, Arginase-2, mitochondrial (Homo sapiens) (UniProt P78540).
T2 sequence (whole entry): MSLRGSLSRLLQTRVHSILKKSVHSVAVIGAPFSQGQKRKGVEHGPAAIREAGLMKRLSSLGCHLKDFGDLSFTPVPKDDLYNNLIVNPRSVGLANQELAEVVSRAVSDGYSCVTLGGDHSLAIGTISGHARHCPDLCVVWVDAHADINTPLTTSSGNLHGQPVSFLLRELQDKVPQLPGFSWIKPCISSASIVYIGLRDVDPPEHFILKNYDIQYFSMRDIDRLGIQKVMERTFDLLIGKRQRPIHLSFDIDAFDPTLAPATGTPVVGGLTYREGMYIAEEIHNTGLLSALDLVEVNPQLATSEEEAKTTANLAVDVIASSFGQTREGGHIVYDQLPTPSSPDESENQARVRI
As to the kind of experiment: in vitro enzyme assay to detect the production of urea directly proportional to the activity of Arginase II. Also: in the data most compounds retested in dose-response had high values. It counts as functional. The note with it: 33.3 µM.

Test [5] deals with T3, Proteasome subunit beta (Trypanosoma cruzi) (UniProt O96673).
T3 sequence (whole entry): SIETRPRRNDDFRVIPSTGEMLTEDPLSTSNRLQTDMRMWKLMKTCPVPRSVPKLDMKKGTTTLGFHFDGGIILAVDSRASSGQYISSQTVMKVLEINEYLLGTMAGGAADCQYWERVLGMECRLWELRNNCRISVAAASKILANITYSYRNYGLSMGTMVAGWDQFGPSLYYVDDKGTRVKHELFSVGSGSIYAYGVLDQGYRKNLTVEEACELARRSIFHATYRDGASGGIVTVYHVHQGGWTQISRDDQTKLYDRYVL
As to the kind of experiment: Trypanosoma cruzi proteasome chymotrypsin-like activity (TcProtChymo) assay. Also: in the data most compounds retested in dose-response had high values. To be noted: 9.37 µM. It counts as functional.

Another test is filed under the species Homo sapiens. As to the kind of experiment: To identify inhibition of the IFN signalling (Jak-Stat) pathway via expression of an eGFP reporter gene under the control of an IFN-stimulated response element (ISRE) containing MxA promoter. To be noted: 30 µM. It counts as functional. (In general: In a reporter assay the amount or activity of a reporter protein is the signal.)

For test [6], the target named is T4, Tyrosyl-tRNA synthetase, putative (Trypanosoma cruzi (strain CL Brener)) (UniProt Q4DSP6).
T4 sequence (whole entry): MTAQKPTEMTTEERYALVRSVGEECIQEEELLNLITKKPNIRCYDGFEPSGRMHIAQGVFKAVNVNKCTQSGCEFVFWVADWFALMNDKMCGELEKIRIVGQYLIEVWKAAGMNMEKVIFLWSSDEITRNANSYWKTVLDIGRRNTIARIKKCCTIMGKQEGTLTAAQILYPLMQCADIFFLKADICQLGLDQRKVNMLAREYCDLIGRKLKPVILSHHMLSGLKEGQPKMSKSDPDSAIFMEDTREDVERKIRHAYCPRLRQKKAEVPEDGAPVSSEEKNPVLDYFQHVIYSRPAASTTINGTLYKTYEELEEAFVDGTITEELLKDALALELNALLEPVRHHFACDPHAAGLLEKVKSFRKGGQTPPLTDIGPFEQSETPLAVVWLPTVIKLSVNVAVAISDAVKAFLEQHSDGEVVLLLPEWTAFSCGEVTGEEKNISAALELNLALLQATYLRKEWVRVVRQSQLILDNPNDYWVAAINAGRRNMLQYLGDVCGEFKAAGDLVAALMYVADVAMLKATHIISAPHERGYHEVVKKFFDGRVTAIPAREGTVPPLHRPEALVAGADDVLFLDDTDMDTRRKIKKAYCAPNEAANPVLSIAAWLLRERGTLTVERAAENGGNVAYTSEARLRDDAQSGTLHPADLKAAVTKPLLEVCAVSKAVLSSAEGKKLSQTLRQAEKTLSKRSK
As to the kind of experiment: Trypanosoma cruzi tyrosyl tRNA synthetase (TcYRS) _High Tyrosine SOP. Also: in the data most compounds retested in dose-response had high values. It counts as functional. The note with it: 30 µM.

Test [7] addresses T4, Tyrosyl-tRNA synthetase, putative (Trypanosoma cruzi (strain CL Brener)). As to the kind of experiment: Trypanosoma cruzi tyrosyl tRNA synthetase (TcYRS) SOP. The note with it: 30 µM. The format is functional.
The target in test [8] is Chromo domain-containing protein 1 (Saccharomyces cerevisiae (strain ATCC 204508 / S288c) (Baker's yeast)) (UniProt P32657). Nature of the test: ScCHD-1 Enzyme Inhibition Assay. Also: in the data most compounds retested in dose-response had high values. The format is functional. To be noted: 30 µM.
The subject of a further test is N/A. As to the kind of experiment: Trypanosoma cruzi proteasome luciferase counter-screen. It counts as functional. The note with it: 9.37 µM.

Chromo domain-containing protein 1 (Saccharomyces cerevisiae (strain ATCC 204508 / S288c) (Baker's yeast)), sequence (P32657 whole entry, the tested form may be a part): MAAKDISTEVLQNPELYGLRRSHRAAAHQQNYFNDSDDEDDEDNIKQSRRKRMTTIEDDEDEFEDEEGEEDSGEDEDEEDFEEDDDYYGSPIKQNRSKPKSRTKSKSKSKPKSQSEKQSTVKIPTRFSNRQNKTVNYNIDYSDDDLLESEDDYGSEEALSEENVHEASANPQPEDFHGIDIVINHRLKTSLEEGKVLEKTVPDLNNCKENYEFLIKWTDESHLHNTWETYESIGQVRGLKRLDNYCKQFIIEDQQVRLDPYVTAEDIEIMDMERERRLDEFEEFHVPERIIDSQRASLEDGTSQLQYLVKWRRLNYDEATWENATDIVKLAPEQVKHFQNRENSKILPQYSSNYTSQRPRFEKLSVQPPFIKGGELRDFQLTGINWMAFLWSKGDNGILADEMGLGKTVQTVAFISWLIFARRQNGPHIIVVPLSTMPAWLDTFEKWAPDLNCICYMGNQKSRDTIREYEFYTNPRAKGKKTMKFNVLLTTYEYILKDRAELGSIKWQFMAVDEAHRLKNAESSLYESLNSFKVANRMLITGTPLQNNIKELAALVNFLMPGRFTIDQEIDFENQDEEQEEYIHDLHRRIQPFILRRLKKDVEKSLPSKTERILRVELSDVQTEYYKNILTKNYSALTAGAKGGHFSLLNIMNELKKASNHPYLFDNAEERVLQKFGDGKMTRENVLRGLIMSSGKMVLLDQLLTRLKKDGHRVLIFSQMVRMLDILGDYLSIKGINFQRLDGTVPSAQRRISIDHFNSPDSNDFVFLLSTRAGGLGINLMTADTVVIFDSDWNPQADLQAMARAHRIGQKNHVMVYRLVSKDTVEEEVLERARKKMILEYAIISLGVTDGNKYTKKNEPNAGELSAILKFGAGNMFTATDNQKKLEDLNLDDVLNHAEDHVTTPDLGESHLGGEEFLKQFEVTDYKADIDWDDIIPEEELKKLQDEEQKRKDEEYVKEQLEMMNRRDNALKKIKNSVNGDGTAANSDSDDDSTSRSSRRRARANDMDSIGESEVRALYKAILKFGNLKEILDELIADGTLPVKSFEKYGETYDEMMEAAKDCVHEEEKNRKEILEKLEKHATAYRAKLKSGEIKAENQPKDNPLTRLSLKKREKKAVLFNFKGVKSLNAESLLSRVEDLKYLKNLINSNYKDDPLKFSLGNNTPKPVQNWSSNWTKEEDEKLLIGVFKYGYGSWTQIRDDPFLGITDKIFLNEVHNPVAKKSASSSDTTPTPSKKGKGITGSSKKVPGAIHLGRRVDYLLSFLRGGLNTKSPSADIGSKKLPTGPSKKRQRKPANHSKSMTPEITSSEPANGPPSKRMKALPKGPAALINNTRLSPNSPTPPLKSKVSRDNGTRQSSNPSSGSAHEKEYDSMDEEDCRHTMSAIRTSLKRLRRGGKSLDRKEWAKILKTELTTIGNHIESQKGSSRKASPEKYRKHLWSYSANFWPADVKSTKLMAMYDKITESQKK
Protein translocase subunit SecA (Escherichia coli (strain K12)), sequence (P10408 whole entry): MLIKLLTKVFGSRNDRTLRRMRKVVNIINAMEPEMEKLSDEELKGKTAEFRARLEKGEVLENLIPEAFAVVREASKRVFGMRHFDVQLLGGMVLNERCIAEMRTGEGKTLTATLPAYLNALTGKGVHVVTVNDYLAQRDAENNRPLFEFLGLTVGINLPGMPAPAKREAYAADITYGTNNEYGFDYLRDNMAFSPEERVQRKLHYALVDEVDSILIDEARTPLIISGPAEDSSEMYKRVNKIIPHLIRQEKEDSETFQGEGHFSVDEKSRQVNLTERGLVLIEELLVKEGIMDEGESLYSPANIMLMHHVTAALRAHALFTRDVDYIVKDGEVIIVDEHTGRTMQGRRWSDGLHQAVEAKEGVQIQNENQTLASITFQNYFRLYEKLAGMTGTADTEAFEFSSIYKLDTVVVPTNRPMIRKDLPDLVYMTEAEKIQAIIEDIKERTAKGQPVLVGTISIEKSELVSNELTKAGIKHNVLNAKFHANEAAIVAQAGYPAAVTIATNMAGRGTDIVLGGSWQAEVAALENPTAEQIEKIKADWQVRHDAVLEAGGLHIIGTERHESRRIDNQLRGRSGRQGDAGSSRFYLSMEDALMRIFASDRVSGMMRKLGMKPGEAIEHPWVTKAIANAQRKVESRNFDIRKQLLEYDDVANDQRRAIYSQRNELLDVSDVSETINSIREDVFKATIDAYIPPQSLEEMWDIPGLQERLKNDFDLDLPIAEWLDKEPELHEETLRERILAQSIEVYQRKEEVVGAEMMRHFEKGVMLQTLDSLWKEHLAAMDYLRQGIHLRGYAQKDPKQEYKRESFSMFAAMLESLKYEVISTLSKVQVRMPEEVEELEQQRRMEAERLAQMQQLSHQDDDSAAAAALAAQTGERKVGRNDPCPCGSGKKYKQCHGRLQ
Sialic acid-binding Ig-like lectin 9 (Homo sapiens), sequence (Q9Y336 whole entry): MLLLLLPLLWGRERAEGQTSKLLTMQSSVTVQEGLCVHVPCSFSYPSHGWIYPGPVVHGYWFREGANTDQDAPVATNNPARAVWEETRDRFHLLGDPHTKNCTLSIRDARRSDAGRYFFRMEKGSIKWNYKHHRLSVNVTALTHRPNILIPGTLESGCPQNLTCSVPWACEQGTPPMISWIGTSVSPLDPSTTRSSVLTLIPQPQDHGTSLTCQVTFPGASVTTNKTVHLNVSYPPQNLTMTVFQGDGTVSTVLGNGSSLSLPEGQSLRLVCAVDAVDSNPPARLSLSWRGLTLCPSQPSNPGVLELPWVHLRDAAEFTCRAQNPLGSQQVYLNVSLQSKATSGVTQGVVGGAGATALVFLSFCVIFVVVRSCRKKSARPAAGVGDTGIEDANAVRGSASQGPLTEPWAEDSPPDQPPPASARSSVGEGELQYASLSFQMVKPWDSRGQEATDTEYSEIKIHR

In the case of `CCc1nccn1C1CCCN(C(=O)c2csc(NC(C)=O)n2)C1` (stereo not given), the Percent Effect in [1] was -3.11%; in test [2] it was 15.6%; in test [3], 14.2%; with Trypanosoma cruzi, -2.98%; in [4], 0.205%; in test [5], 8.95%. The Percent Effect is -1.12% in the test listed under Homo sapiens, 4.9% in test [6], 11.8% in test [7] and -7.02% in test [8].

On to `CC(C)c1cc(C(F)(F)F)n2nc(CCC(=O)O)nc2n1`, for which the Percent Effect in test [1] was 1.24%; in test [2] it was 14.7%; in test [3], -8.51%; with Trypanosoma cruzi, -3.94%; in test [4], 2.65%; in [5], 10.5%. For the same compound, the Percent Effect is 19.8% in the test listed under Homo sapiens, 6.35% in test [6], 7.5% in [7] and -17.9% in test [8].

Turning to `Fc1cnc(N2CCOC3(CCN(Cc4ccsc4)CC3)C2)nc1`, the Percent Effect is -0.851% in test [1]; 3.9% in [2]; -6.39% in [3]; -6.52% in the test on Trypanosoma cruzi; 6.88% in test [4]; 5.37% and 9.17% in the test on N/A. The Percent Effect in the test listed under Homo sapiens was 4.01%; in test [6] it was 11.1%; in test [7], 7.69%; in test [8] it was -4.59%.

Consider `O=C(C1CCOC1)N1CC[C@@H](O)[C@@H]1Cc1ccccc1` (stereo not given in full), for which the Percent Effect is -4.39% in [1]; -14.3% in test [2]; -3.29% in [3]; -10.1% in the test with Trypanosoma cruzi; 3.2% in [4]; 6.09% in test [5]. The Percent Effect in the test filed under Homo sapiens was -3.1%; in test [6] it was -28%; in test [7], -60%; in test [8] it was -3.36%.

For `CCOc1ncccc1C(=O)N1CCCC1c1c(C)nn(C)c1OC` (stereo not given), the Percent Effect in [1] was 1.2%; in test [2], 0%; in [3], 10.2%; in the test with Trypanosoma cruzi, 1.68%; in test [4], -2.25%; in test [5], -2.81%. The Percent Effect in the test listed under Homo sapiens was -1.22%; in [6], 4.9%; in [7], 11.8%; in test [8] it was -4.83%.

On to `COc1ccc(F)cc1CN1CCCC(c2cc(C(N)=O)[nH]n2)C1` (stereo not given), for which the Percent Effect in test [1] is -3.96%; in [2], 5.33%; in [3], 5.92%; in the test with Trypanosoma cruzi it was 1.81%; in test [4], -2.22%; in test [5], 1.61%. Also, the Percent Effect in the test listed under Homo sapiens is 8.51%; in test [6], 3.68%; in test [7], 5.13%; in [8] it was -9.49%.

As to `Cc1nn(C)c(Cl)c1CNCc1ccc(OCC(N)=O)cc1`, the Percent Effect in test [1] is -6.28%; in [2], 10.7%; in test [3], 0.0227%; in the test with Trypanosoma cruzi, 4.42%; in test [4], 2.22%; in [5], 10.9%. Further, the Percent Effect in the test listed under Homo sapiens is 16.6%; in [6], 1.58%; in [7], 12.8%; in [8], -10.2%.

In the case of `COCC(=O)N1CCC2(CC1)CCN(Cc1ccccn1)C2=O`, the Percent Effect in test [1] was -4.26%; in test [2], -3.9%; in test [3], -5.87%; in the test on Trypanosoma cruzi, -2.24%; in test [4], -3.64%; in [5], 1.5%. In addition, the Percent Effect in the test listed under Homo sapiens was -7.24%; in [6], -2.63%; in test [7] it was -5.13%; in test [8], 0.829%.

Regarding `Cc1[nH]/c(=N\C(=O)c2csc(NCC(C)C)n2)sc1C`, the Percent Effect is -5.08% in test [1]; 5.41% in [2]; 2.69% in [3]; -3.2% in the test on Trypanosoma cruzi; -2.45% in test [4]; 53.4% and 61% with N/A. Further, the Percent Effect in the test filed under Homo sapiens stood at 20.5%; in test [6], 5.85%; in [7], 21.9%; in test [8], 0.249%.

Consider `NC(=O)c1cc(C2CCCN(CCCOc3ccccc3)C2)n[nH]1` (stereo not given), for which the Percent Effect in test [1] is 1.07%; in test [2] it was -15.4%; in test [3], 18.7%; with Trypanosoma cruzi, -0.282%; in [4], 6.15%; in test [5], 1.79%. In addition, the Percent Effect in the test filed under Homo sapiens is 0.734%; in [6] it was 1.44%; in test [7], -1.21%; in test [8], -4.36%.

Regarding `COc1ccc(CC(=O)N2CCCC(n3cc(C)cn3)C2)cc1F` (stereo not given), the Percent Effect in test [1] is -2.21%; in test [2] it was -2.67%; in [3] it was 3.32%; in the test with Trypanosoma cruzi, 0.201%; in test [4] it was 2.66%; in [5], 4.16%. For the same compound, the Percent Effect in the test filed under Homo sapiens was 3.46%; in test [6], 2.63%; in test [7], 2.56%; in [8], -4.37%.
